ChEMBL document CHEMBL4513216, “Probing the Open Global Health Chemical Diversity Library for Multistage-Active Starting Points for Next-Generation Antimalarials” (ACS Infect Dis, 2020)
Screen size: about 65,000 compounds; about 2,100 (3.2%) showed an effect of 50% or more. The median lay at about -52%. Many of the other results were omitted from the sample, so strong results are more common in it than they were.

Each compound was assayed on Plasmodium falciparum (assay: Screen against P. falciparum Asexual Blood Stage (ABS), at 5uM). Conditions: tested at 5 uM.
Assay type: functional, Dd2
`CC(C)C1=NOC2(CCN(Cc3c[nH]c4ccccc34)CC2)C1` showed an INHIBITION of 2.84%. `CCN1CCc2cc(-c3cncn3CCNC3CCS(=O)(=O)C3)ccc21` (stereo unspecified) showed an INHIBITION of 3.68%. With `OCCOc1ccccc1CN1CCCC(O)(CO)C1` (stereo unspecified) the INHIBITION was -48.1%. `Cc1nc2cc(C3CCN(Cc4ccccc4F)C3)nn2c(O)c1C` (stereo unspecified) gave an INHIBITION of 50.3%. `CNC(=O)C1CCN(CC(=O)Nc2cc(C(C)C)no2)CC1` was tested, and the INHIBITION was -141%. Work on `O=C(c1ncccn1)N1C[C@H]2CCC[C@@]2(COc2ccccn2)C1` yielded an INHIBITION of 14.9%. For `CCn1cnnc1CNC(=O)N1CCN(c2ccccc2OC)CC1`, the INHIBITION was -69.5%. Compound `Clc1ccc(CN2CCc3c(ncn3C3CC3)C2)c2ncccc12` has an INHIBITION of 30.3%. `Cc1ccc(-c2nn(-c3cccc(F)c3)cc2CN(C)CCO)o1` was tested, and the INHIBITION was 50.5%. With `Cc1ccc(CN(CCCO)Cc2nc3ccccc3[nH]2)s1` the INHIBITION was -76.9%. Work on `Cc1noc(C)c1CN1CCC2(CC1)NC(=O)CC2c1ccccc1` (stereo unspecified) yielded an INHIBITION of -39.2%. `COC(=O)c1ccc(CN(C)C(=O)c2cnsn2)cc1` was tested, and the INHIBITION was -39.8%. Work on `CCc1ncc2c(n1)CN(CC(=O)Nc1ccc(Cl)cn1)CC2` yielded an INHIBITION of 59.4%. For `COc1nc2ccn(CCc3scnc3C)c(=O)c2cc1C#N`, the INHIBITION was -31.6%. With `Cc1ccc(C(=O)N2Cc3ccccc3OC3(CCOCC3)C2)cn1` the INHIBITION was -43.5%. `Cc1ccc(CNC2CCN(CCc3ccncc3)CC2)s1` showed an INHIBITION of -1.43%. For `Cc1cnc(C(=O)NC(CN2CCCC2=O)c2ccccc2)cn1` (stereo unspecified), the INHIBITION was 69.6%. `CN(C)C(=O)CNC(=O)c1ccc2ccc(N(C)CC3CC3)n2c1` was tested, and the INHIBITION was -73.5%. For `Cc1cc(C)n(C2CN(CC(O)c3ccc4c(c3)OCO4)C2)n1` (stereo unspecified), the INHIBITION was 43.5%. In the case of `CN(C)CCn1ccnc1C1CCCN(c2nccc3ccccc23)C1` (stereo unspecified), the INHIBITION is reported as 57.4%. In the case of `O=c1[nH]c(NC2CCCC2)nc2nccc(-c3cccs3)c12`, the INHIBITION is reported as 56.6%. Compound `COc1ccccc1NCc1cscn1` has an INHIBITION of -46.4%. `O=C(N1CCCC1)N1CCC2(CCCN(CCOc3ccccc3)C2)C1` (stereo unspecified) was tested, and the INHIBITION was -1.79%. For `COc1ccc(CNC(C)c2cccc(Br)c2)c(OC)c1OC` (stereo unspecified), the INHIBITION was 67.1%. Compound `CC1(C)CC(n2cc3nc(N4CCOCC4)[nH]cc-3c2=O)CC(C)(C)N1` has an INHIBITION of -53.2%. `CCN1CCOCC12CCN(c1nccs1)CC2` showed an INHIBITION of -144%. With `Fc1ccc(CN2CCC3(CC2)CN(c2ccccn2)CCO3)cc1` the INHIBITION was 49%. For `Cc1ccc(CN2CCOC3(CCCN(c4cccc(F)c4)C3)C2)o1` (stereo unspecified), the INHIBITION was 51.6%. Compound `CC1CN(C)CCN1C(=O)c1ccn(-c2cccc(F)c2)n1` (stereo unspecified) has an INHIBITION of -38.4%. For `O=C(CCn1cccn1)NCCOc1ncc(Cl)cc1Cl`, the INHIBITION was 18.7%. With `O=C(c1ccco1)N1CC[C@@H]2O[C@@H](COCCN3CCCC3)CC[C@@H]21` the INHIBITION was -86.1%. `CCCn1cc(NC(=O)c2ccc(S(=O)(=O)CC)cc2)ccc1=O` gave an INHIBITION of -1.56%. With `Cc1occc1C(=O)N1CCO[C@H]2[C@@H](Oc3ccccn3)CC[C@@H]21` the INHIBITION was -73.5%. `Cc1ccc(-c2cc(C(F)(F)F)nc(N3CCOCC3)n2)s1` showed an INHIBITION of -17.2%. Work on `O=C(c1ccncc1F)N1Cc2nc(COCC3CC3)oc2C1` yielded an INHIBITION of -37.7%. `CNC(=O)CC1CC2(CCN(c3ncccn3)CC2)c2ccccc21` (stereo unspecified) was tested, and the INHIBITION was -87%. Compound `Fc1cccc(N2CCCC3(CN(Cc4cccnc4)CCO3)C2)c1` (stereo unspecified) has an INHIBITION of 66%. Work on `Cc1ccc(CNC(c2ccccc2)c2nccn2C)cc1` (stereo unspecified) yielded an INHIBITION of -267%. `Cn1cc(C2CCCN2Cc2csc(-c3ccsc3)n2)cn1` (stereo unspecified) was tested, and the INHIBITION was -32.1%. `Cc1cnc2n(c1=O)C(CC(=O)NCc1ccc(Cl)cc1)CS2` (stereo unspecified) showed an INHIBITION of -30.4%. `Cn1cc(-c2cnc3n2CCC32CCN(S(=O)(=O)C3CC3)CC2)cn1` was tested, and the INHIBITION was -61.5%. With `OC1(CN2CCC(Oc3cccc(C(F)(F)F)c3)CC2)CNCCOC1` (stereo unspecified) the INHIBITION was 64.7%. For `CCOc1cc(C=Cc2ncc(C(=O)NC)s2)ccc1OC`, the INHIBITION was 25.6%. In the case of `Cc1sc2c(C3CCNCC3)nc(Nc3cccc(F)c3)n2c1C`, the INHIBITION is reported as -126%. `C=C/C=c1\c(=C/C)oc2c(NCc3ccccc3)nc(C)nc12` showed an INHIBITION of 3.94%. Compound `O=C(CN1CCCC1Cn1cccn1)NCCC1=CCCCC1` (stereo unspecified) has an INHIBITION of -61.8%. `CCOC(=O)CCN(Cc1cccnc1)C(=O)c1cc(Cl)c[nH]1` was tested, and the INHIBITION was -43.4%. For `O=C(CCc1nnc2ccccn2c1=O)NCc1ccc2c(c1)OCO2`, the INHIBITION was -108%. `CCC(C)(COc1ncccc1Cl)NCC(=O)NC1CCCCC1` (stereo unspecified) showed an INHIBITION of -85.6%. `Cc1noc(C)c1CN1Cc2cnn(C)c2C(COCC2CC2)C1` (stereo unspecified) showed an INHIBITION of -81.3%. `CCn1nnc2c1C(COCCN(C)C)CN(Cc1ccc(C)s1)C2` (stereo unspecified) showed an INHIBITION of 60.1%. In the case of `CCC(CO)N(Cc1ccc(C(=O)O)cc1)Cc1ccsc1` (stereo unspecified), the INHIBITION is reported as -74.7%. `CC(Cn1cncc1-c1cnn(Cc2ccccc2)c1)N1CCCCC1` (stereo unspecified) showed an INHIBITION of 65.7%. `COc1cccc(CCC(=O)N2CCCC(c3nncn3C)C2)c1` (stereo unspecified) was tested, and the INHIBITION was -9.28%. `CC(=O)N(C)c1nc(CN2CCCCC2Cn2cncn2)cs1` (stereo unspecified) gave an INHIBITION of -125%. Work on `O=C1CC2(CCN(Cc3ncc[nH]3)CC2)CN1Cc1cc(F)cc(F)c1` yielded an INHIBITION of -147%. Compound `CC(C)c1nc(C2CCCN(Cc3nnc(C4CC4)o3)C2)no1` (stereo unspecified) has an INHIBITION of -52.6%. `Cc1csc(C(=O)N2CC(S(=O)(=O)C3CCCCC3)C2)c1` gave an INHIBITION of -52%. Compound `Cc1cc(C)cc(CN2C[C@@H]3OCCN(CC(=O)N(C)C)[C@@H]3C2)c1` has an INHIBITION of -93.1%. Compound `COCc1ccc(C(=O)N2CCC(c3cc4nccnc4[nH]3)CC2)cc1` has an INHIBITION of -69.8%. For `Cc1ccnn1CCC(=O)N1CCC(c2cnccn2)CC1`, the INHIBITION was -164%. For `Cn1cc(CCCN2CCCC(c3cc(C(F)(F)F)[nH]n3)C2)cn1` (stereo unspecified), the INHIBITION was 33.1%. With `CN1CCCN(c2nccc(-c3cncnc3C3CCCCC3)n2)CC1` the INHIBITION was 61.6%. `Cc1ccccc1CN1CCCC1c1cncc(Nc2nncs2)n1` (stereo unspecified) was tested, and the INHIBITION was -20.5%. `CCC1(CC)C(=O)NC(=O)N/C1=N/c1cccc(OC)c1` was tested, and the INHIBITION was -27.2%. Compound `COc1cccc(F)c1CN1CCC(c2nc(C)cc(C)n2)C1` (stereo unspecified) has an INHIBITION of 23.3%. Work on `Cc1nc(N2CCOCC2)nc2c1CCN(C(=O)N1CCCC1)CC2` yielded an INHIBITION of -112%. Compound `CNC(=O)c1cc(NC(=O)NCC2CCS(=O)(=O)C2)ccc1OC` (stereo unspecified) has an INHIBITION of -116%. Compound `COc1ccc(-c2cc(CN)ccc2F)c(OC)c1OC` has an INHIBITION of 13.4%. With `COc1ccc(C(=O)NCC(c2cccn2C)N2CCN(C)CC2)cc1` (stereo unspecified) the INHIBITION was -35%. In the case of `COC(=O)CN(C(=O)c1cc(C)c(F)cc1F)c1cccc(C)n1`, the INHIBITION is reported as -97.6%.
